Source: PubChem
Only some compounds are listed: those with a hit (about 1.5% of all), similar ones and a draw of the others.
APE1 inh-1: inhibitors of human APE1 endonuclease; recombinant APE1, TAMRA/BHQ-2 abasic DNA cleavage fluorescence; actives 0.35% (n = 350,000); AID 2517; Potency, µM (titrated, usually from 65.8 µM), most hits filed as inhibitors; note: nearly all actives have a fitted effect of over 55% in size
Target sequence (P27695 whole entry, looked up): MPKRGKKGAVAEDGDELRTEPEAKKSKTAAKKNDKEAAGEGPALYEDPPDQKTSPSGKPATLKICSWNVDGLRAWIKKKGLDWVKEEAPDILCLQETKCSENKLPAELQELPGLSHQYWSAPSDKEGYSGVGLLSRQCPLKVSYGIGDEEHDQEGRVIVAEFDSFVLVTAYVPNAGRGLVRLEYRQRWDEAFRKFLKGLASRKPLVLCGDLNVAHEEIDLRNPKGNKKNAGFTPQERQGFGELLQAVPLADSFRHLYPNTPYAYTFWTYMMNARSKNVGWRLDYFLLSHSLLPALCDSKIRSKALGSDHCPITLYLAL
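Substrate: short duplex with […] THF abasic site, 5'-TAMRA and 3'-BHQ-2, 50 nM final. APE1 at 0.75 nM, preincubated 15 min RT with compound. Fluorescence increase from first to third read measured activity.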
PI5P4Ka inh: PI5P4K alpha (human) kinase inhibition. P48426. max response, %. actives 1.2% (n = 330,000). PI5P4Kalpha enzyme, ADP-Glo luminescence, 60 min; active compounds read low. AID 652105; active = max response of -50% or lower; inconclusive = between -30% and -50%; inactive = -30% or higher; note: value at the top dose of about 77 µM
Target sequence (P48426 whole entry, looked up): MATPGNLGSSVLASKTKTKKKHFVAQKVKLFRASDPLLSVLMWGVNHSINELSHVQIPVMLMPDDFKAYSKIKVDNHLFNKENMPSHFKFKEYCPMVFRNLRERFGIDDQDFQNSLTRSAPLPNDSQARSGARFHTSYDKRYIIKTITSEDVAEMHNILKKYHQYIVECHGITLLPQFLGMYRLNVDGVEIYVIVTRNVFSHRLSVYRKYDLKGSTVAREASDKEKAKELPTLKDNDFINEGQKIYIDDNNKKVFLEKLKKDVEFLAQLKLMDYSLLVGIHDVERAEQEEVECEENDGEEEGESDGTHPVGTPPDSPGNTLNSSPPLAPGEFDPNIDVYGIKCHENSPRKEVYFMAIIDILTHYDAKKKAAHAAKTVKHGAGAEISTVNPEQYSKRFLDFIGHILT
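Quantitative HTS of the MLSMR library against PI5P4Kalpha with substrate. ATP added last at 5 microM final; room temperature, 60 minutes. Remaining ATP depleted, ADP converted and read as luminescence.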
BLM inh: Bloom syndrome helicase (human) inhibition | Potency, µM (titrated, usually from 56.1 µM), hits mostly inhibitors | AID 2528 | P54132 | actives 0.2% (n = 350,000) | recombinant BLM DNA unwinding, fluorescence dequenching; note: nearly all actives have a fitted effect of over 35% in size
FEN1 inh-1: human FEN1 inhibition; P39748; Recombinant FEN1 flap cleavage, fluorescence, 15 min; Potency, µM (top dose mostly 114 µM), actives largely listed as inhibitors; actives 0.35% (n = 390,000); AID 588795; note: nearly all actives have a fitted effect of over 65% in size
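FEN1 at 10 nM preincubated with compounds 15 min at room temperature, then flap DNA substrate added at 50 nM final. Signal read at 0 and 15 min; concentration-response fitted with four-parameter Hill equation.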
RECQ1 inh: RECQ1 (human) helicase inhibition; RECQ1 DNA unwinding, red fluorescence kinetic read; Potency, µM (doses to about 57.3 µM), actives largely listed as inhibitors; actives 0.54% (n = 240,000); AID 2549; note: nearly all actives have a fitted effect of over 30% in size
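RECQ1T1 50 nM; forked duplex (20 bp + 30-nt ss tails) 200 nM, ATP 2 mM final; pH 8.0, 2 mM MgCl2, 2.5 ug/ml poly(dI-dC); 15 min compound preincubation; discontinuous kinetic read over 2 h at RT.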
KAT2A inh: blocks human GCN5L2 histone acetyltransferase; GCN5L2 HAT assay, ThioGlo1 CoA-SH fluorescence; Potency, µM (doses to about 58.9 µM), usual class: inhibitors; actives 0.21% (n = 390,000)
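GCN5L2 (20 nM) in 50mM HEPES pH 7.5, 0.1mM EDTA, 0.01% Tween-20 preincubated 15 min with compounds at room temperature. Reaction started with H3(1-25) 75uM, acetyl-CoA 70uM, ThioGlo1 50uM; CoA-thiol fluorescence (Ex340/Em540) read at 0 and 20 min.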
APE1 dye cs: DNA dye displacement counter-screen activity; AID 2564; DNA fluorescent dye displacement counterscreen, fluorescence; actives 7% (n = 480); Potency, µM (series often up to 28.5 µM), most hits filed as inhibitors; shares compounds with APE1 inh-1;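 note: loss of thiazole orange fluorescence as the dye is displaced from duplex DNA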
EndoIV counter: Endo IV (E. coli) inhibition counter-screen; shares compounds with APE1 inh-1; E. coli Endo IV, fluorogenic AP-site DNA cleavage; Potency, µM (titrated, usually from 27.1 µM), hits mostly inhibitors; actives 4% (n = 560)
APE1 inh-2: APE1 (human) endonuclease inhibition, confirmation. Potency, µM (top dose mostly 57.1 µM), usual class: inhibitors. purified APE1, fluorogenic abasic-site DNA cleavage. shares compounds with APE1 inh-1. actives 44% (n = 750); note: nearly all actives have a fitted effect of over 30% in size
APE1 FP: APE1 (human) DNA binding inhibition, fluorescence polarization; AID 2573; Potency, µM (top dose mostly 28.5 µM), hits mostly inhibitors; APE1 binding to TAMRA-labelled double-stranded DNA, fluorescence polarization displacement; actives 7% (n = 480); shares compounds with APE1 inh-1
RECQ1 conf: confirmation of human RECQ1 helicase inhibitors; shares compounds with RECQ1 inh; RECQ1 helicase DNA unwinding, fluorescence; Potency, µM (highest dose often 229 µM), most hits filed as inhibitors; actives 28% (n = 610); AID 2708; note: nearly all actives have a fitted effect of over 45% in size
RECQ1 ADP FP: displaces ADP in a fluorescence polarization counter-screen for RECQ1 hits | Potency, µM (highest dose often 228 µM), most hits filed as inhibitors | shares compounds with RECQ1 inh | actives 27% (n = 530) | ADP fluorescence polarization displacement counterscreen; note: nearly all actives have a fitted effect of over 45% in size
FEN1 inh-2: FEN1 inhibition, cherry-pick retest | shares compounds with FEN1 inh-1 | FEN1 flap cleavage, TAMRA/BHQ2 fluorogenic DNA substrate | Potency, µM, most hits filed as inhibitors | actives 79% (n = 880) | AID 720498; note: nearly all actives have a fitted effect of over 60% in size
Hits are given with their value; . = inactive; ? = inconclusive; / = no result shown; ! = repeats disagree. Unless noted, calls come from the whole dose curve; as a rule, active = well fitted curve in the direction sought with a large enough effect; inconclusive = small, poorly fitted or top-dose-only effect, or another doubt; inactive = no such curve, though single readings can be large; an effect the other way counts as inactive or inconclusive.

SMILES	APE1 inh-1	PI5P4Ka inh	BLM inh	FEN1 inh-1	RECQ1 inh	KAT2A inh	EndoIV counter	APE1 inh-2	others
CC(=O)OCC1=C(C(=O)O)N2C(=O)C(NC(=O)CCCC(N)C(=O)O)C2SC1 (configuration not stated)	22µM	/	?	/	.	.	.	.	APE1 dye cs=.;APE1 FP=.
C/C=C(/C)C(=O)O[C@H]1C(C)=C2C([C@@H]1OC(=O)CCCCCCC)[C@@](C)(OC(C)=O)C[C@@H](OC(=O)CCC)[C@@]1(O)[C@H]2OC(=O)[C@@]1(C)O (some centres not stated)	.	/	/	/	.	/	10µM	?
Cc1cc(/C=C2\C(=O)NC(=O)N(c3cccc(F)c3)C2=O)c(C)n1-c1cc(C(=O)O)cc(C(=O)O)c1	?	-81	.	?	.	.	.	?	APE1 dye cs=.;APE1 FP=.
CC1=C2C3OC(=O)C(C)C3CC[C@@]2(C)C=CC1=O (some centres not stated)	?	.	.	.	.	?	.	.
C=CCOc1ccc(CC2C(=O)N(C)C(=O)N(C)C2=O)cc1	.	?	.	.	.	.	/	/
COc1ccc(CN2C(=O)NC(=O)/C(=C\c3ccco3)C2=O)cc1	22µM	-77	?	28µM	?	?	.	14µM	APE1 dye cs=?;APE1 FP=.;FEN1 inh-2=76
CCN(CC)c1ccc(/C=C2\C(=O)NC(=O)N(CC3CCCO3)C2=O)cc1 (configuration not stated)	.	.	.	?	.	.	/	/
Cc1cc(C)cc(N2C(=O)NC(=O)/C(=C\c3cccn3-c3ccc(Cl)cc3)C2=O)c1	.	?	.	.	.	.	/	/
CNc1ccc2oc(C[C@H]3O[C@]4(CC[C@H]3C)O[C@H]([C@H](C)C(=O)c3ccc[nH]3)[C@H](C)C[C@H]4C)nc2c1C(=O)O	?	/	.	/	.	?	/	/
CCCCCCC(=O)OC1CC(C)(C)NC(C)(C)C1	.	/	.	/	.	.	/	/
C=CC(=O)OCC(CC)CCCC (configuration not stated)	.	/	/	/	.	/	/	/
c1ccc(N=NNc2ccccc2)cc1	.	/	/	/	.	/	/	/
CC[C@@]1(O)C(=O)OCc2c1cc1n(c2=O)Cc2cc3ccccc3nc2-1	.	/	.	.	.	?	.	.
CCC(=O)CCCCC[C@@H]1NC(=O)[C@H]2CCCCN2C(=O)[C@H]([C@@H](C)CC)NC(=O)[C@H](Cc2cn(OC)c3ccccc23)NC1=O	.	/	.	/	.	.	/	/
NC(Cc1cc(O)c(O)cc1O)C(=O)O (configuration not stated)	0.11µM	/	/	3.2µM	0.63µM	0.63µM	.	0.79µM	RECQ1 conf=45µM;RECQ1 ADP FP=20µM
CCOC(=O)c1c(-n2c(C)cc(/C=C3/C(=O)NC(=O)N(CC)C3=O)c2C)sc2c1CCCC2	/	.	/	.	/	/	/	/
Oc1ccccc1O	28µM!	.	/	.	16µM!	.	.	.
CO/N=C(\C(=O)N[C@@H]1C(=O)N2C(C(=O)O)=C(CSc3nc(=O)c(O)nn3C)CSC12)c1csc(N)n1 (some centres not stated)	10µM	/	/	/	?	.	.	2.2µM
CN1Cc2ccccc2[C@@H]2c3cccc4[nH]cc(c34)C[C@H]21	?	/	.	/	.	.	.	?	APE1 dye cs=.;APE1 FP=.
Cc1cc(C)cc(N2C(=O)NC(=O)/C(=C\c3cccn3-c3ccccc3)C2=O)c1	.	.	.	.	.	.	/	/
CC(=O)C1=C(O)[C@@H]2[C@@H]3c4c[nH]c5cccc(c45)C[C@@H]3C(C)(C)N2C1=O	?	/	.	/	.	.	/	/
C=CCN1CC[C@]23CCCC[C@H]2[C@H]1Cc1ccc(O)cc13	.	/	/	/	/	/	/	/
CCc1ccc(N2C(=O)NC(=O)/C(=C/c3cccn3CCOc3ccc(C)cc3)C2=O)cc1	?	.	.	.	?	.	/	/
CC(N)C(O)c1ccc(O)c(O)c1 (configuration not stated)	1.4µM!	/	.	/	7.1µM!	.	.	.	APE1 dye cs=.;APE1 FP=.;RECQ1 conf=?;RECQ1 ADP FP=14µM
CCc1c(C(=O)OC)ncc2[nH]c3cc(OC)c(OC)cc3c12	.	/	/	/	.	/	.	.
SMILES	APE1 inh-1	PI5P4Ka inh	BLM inh	FEN1 inh-1	RECQ1 inh	KAT2A inh	EndoIV counter	APE1 inh-2	others
O=C1NC(=O)N(c2ccc3c(c2)OCO3)C(=O)/C1=C/c1ccc(N2CCCCC2)o1	.	.	.	.	.	.	/	/
CC1CCC(C(C)C)C(=O)C1 (configuration not stated)	/	/	.	/	.	?	/	/
COc1ccc(CCN)cc1O	.	.	/	.	.	/	/	/
CC(C)C[C@H]1CNC(=S)N1CC1CCN(CC2CCC(C(C)(C)C)CC2)CC1 (some centres not stated)	/	.	/	?	/	/	/	/
O=C1C=CC(=O)c2c(O)cccc21	0.32µM	/	5.6µM	/	4.5µM	0.63µM	.	?	RECQ1 conf=7.9µM;RECQ1 ADP FP=?
O=C1NC(=O)N(c2ccc3c(c2)OCO3)C(=O)/C1=C\c1ccc(-c2ccccc2C(=O)O)o1	20µM	-52	.	?	.	.	.	10µM	APE1 dye cs=.;APE1 FP=.
Cc1cc(/C=C2/C(=O)NC(=O)N(Cc3ccco3)C2=O)c(C)n1-c1ccccc1	?	?	.	.	28µM	.	.	?	APE1 dye cs=.;APE1 FP=.
Cc1cccc(OCCn2cccc2/C=C2/C(=O)NC(=O)N(Cc3ccco3)C2=O)c1	7.9µM	-57	25µM	.	8.9µM	?	.	13µM	APE1 dye cs=.;APE1 FP=?;RECQ1 conf=?;RECQ1 ADP FP=.
